SMILES strings stand for the structures. Out of some 220,000 compounds screened, about 650 (0.3%) were called active. The entries come from a sample that favours actives as a whole. Unmarked numbers belong to inactive results. Cut-off read from the data, not from the text of the source: active = inhibition above about 40%; inactive = the rest.

In this assay the target is Coagulation factor XII (Homo sapiens) (UniProt P00748). Description: coagulation factor XIIa activity inhibition – biochemical, 1536-well, primary screen (AID 800).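 Note: 0% = enzyme with no compound and 100% = blank without enzyme.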 As to conditions: purified FXIIa, Boc-QGR-AMC fluorogenic substrate, 2 h; at 5 µM; stronger effect = higher value.
Sequence of Coagulation factor XII (Homo sapiens) (P00748 20-372 limits assumed): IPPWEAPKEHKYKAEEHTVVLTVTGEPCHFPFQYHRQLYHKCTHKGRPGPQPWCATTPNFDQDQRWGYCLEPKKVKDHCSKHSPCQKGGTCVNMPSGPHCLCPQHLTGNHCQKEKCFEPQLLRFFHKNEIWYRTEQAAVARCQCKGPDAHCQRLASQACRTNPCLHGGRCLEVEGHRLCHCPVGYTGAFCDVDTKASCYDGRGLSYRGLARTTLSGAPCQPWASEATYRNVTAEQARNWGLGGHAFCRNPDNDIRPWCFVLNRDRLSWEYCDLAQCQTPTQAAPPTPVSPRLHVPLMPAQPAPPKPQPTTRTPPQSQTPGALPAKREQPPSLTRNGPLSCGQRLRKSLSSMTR
Sequence of Coagulation factor XII (Homo sapiens) (P00748 373-615 limits assumed): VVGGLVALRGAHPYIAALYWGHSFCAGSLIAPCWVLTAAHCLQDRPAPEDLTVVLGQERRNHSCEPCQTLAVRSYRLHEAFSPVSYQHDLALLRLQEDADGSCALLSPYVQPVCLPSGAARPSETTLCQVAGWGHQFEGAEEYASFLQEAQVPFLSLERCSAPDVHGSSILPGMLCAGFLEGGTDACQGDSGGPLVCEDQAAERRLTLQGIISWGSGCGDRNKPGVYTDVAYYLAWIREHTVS
Turning to `COCCN(C(=S)Nc1cccc(Cl)c1C)C(C)c1ccco1` (stereo not drawn), the inhibition (usually the change of the read-out against control, counted positive when it falls) was 6.59%.
In the case of `CCOC(=O)c1cnc(COc2ccccc2Cl)[nH]c1=O`, the inhibition was 3.67%.
As for `Nc1nnc(SCC(=O)NC2CCCc3ccccc32)s1` (stereo not drawn), the inhibition was -2.74%.
`Cn1c(S(=O)(=O)O)nc2ccccc21`: the inhibition was -0.32%.
For the compound `CCOC(=O)c1c(C)oc(C)c(C(=O)OCC)c1=O`, the inhibition was 8.51%.
`Cc1ccc(NNC(=O)C2CCC2)cc1C`: the inhibition is 10.5%.
As for `O=C(c1ccc(Cl)cc1)N1N=C(c2ccccn2)CC1(O)C(F)(F)F` (stereo not drawn), the inhibition was 8.52%.
To `O=C(c1ccc(F)cc1)n1c(=S)nc2ccccn21` belongs 0.92%; to `CCOCCn1c(-c2ccccc2)nc2ccccc21`, 9.94%.
Regarding `C/C(=N/NC(=O)CC(=O)N/N=C(\C)c1ccc([N+](=O)[O-])cc1)c1ccc([N+](=O)[O-])cc1`, the inhibition was 6.83%.
On to `O=C(Nc1nnc(Cc2ccc(Cl)cc2)s1)c1ccncc1`, for which the inhibition is 2.31%.
For `N#Cc1c(NCCO)ccc([N+](=O)[O-])c1NCCO` the value was 12.3%.
To `COc1ccc(CCNC(=O)CCn2c(=O)oc3ccccc32)cc1OC` belongs 7.51%; to `CCc1nnc(NC(=O)CCN(c2ccc(C)cc2)S(=O)(=O)c2ccccc2)s1`, 49.2% (active).
For `Cc1cccc(NC(=O)c2ccc3ccccc3n2)n1` the value was 16%.
With `Fc1ccc(-c2csc(-c3ccc(C4SCCS4)cc3)n2)cc1F`, the inhibition was 7.1%.
For `O=C(COc1ccc(Cl)cc1[N+](=O)[O-])N1CCCCC1` the value was 2.91%; for `CCOC(=O)c1nnn2c1nc(N1CCN(c3ccccc3)CC1)c1ccccc12`, 5.24%.
For `CC(C)c1ccc(NC(=S)NC2CC3C=CC2C3)cc1` (stereo not drawn) the value was 3.63%; for `Cc1cc(N)n(-c2ccc(S(=O)(=O)N3CCCC3)cc2[N+](=O)[O-])n1`, 3.82%; for `CN(Cc1ccccn1)Cc1nc(-c2ccc(Cl)cc2)no1`, 103% (active).
For `COC(=O)c1cc(S(=O)(=O)N2CCC(C(N)=O)CC2)oc1C` the value was 1.7%.
In the case of `O=C(N/N=C/c1cccc2cccnc12)[C@H]1C[C@@H]1c1ccccc1`, the inhibition is 8.29%.
For `COC(=O)c1ccc(Oc2nc(Nc3ccc(F)cc3)nc(N3CCCC3)n2)cc1` the value was -2.89%; for `CC1=NNC(=O)C1CC(=O)N/N=C/c1ccncc1` (stereo not drawn), 2.75%; for `Cc1cccc(NC(=O)c2nc[nH]c2C(=O)NCC(=O)OCc2ccccc2)c1`, 7.76%.
With `COc1ccc(CN(C(=O)c2cccs2)c2nccs2)cc1OC`, the inhibition is 14.5%.
For the compound `CCCCCCNS(=O)(=O)c1ccccc1Br`, the inhibition was 9.21%.
To `CCOCC(=O)Nc1sc2c(c1C(=O)OCC)CCCC2` belongs 5.03%; to `CCc1cccc(CC)c1NC(=S)Nc1ccc2cn[nH]c2c1`, 10%.
On to `C=CCCN(Cc1ccccc1)S(=O)(=O)c1ccccc1Br`, for which the inhibition was 5.98%.
To `O=C(Cc1ccccc1)Nc1c(Cl)ccc2nsnc12` belongs 2.05%.
For the compound `COP1(=O)C[C@@H](O)[C@@H](O)[C@@H](COCc2ccccc2)O1` (stereo partly drawn), the inhibition is 5.94%.
As for `CN(C)/C=C1\C=C(c2ccccc2)OC1=O`, the inhibition is 49.5% (active).
As for `Cc1noc(C)c1C(=O)OCC(=O)N1CCN(S(=O)(=O)c2ccc3ccccc3c2)CC1`, the inhibition was 1.83%.
For `COc1cccc(NC(=O)CS(=O)(=O)c2cn(CC(=O)N3CCOCC3)c3ccccc23)c1` the value was 2.47%; for `CCCc1c(C(=O)Nc2ccc(F)cc2)cnn1-c1ccccc1`, -0.53%; for `Cc1ccc(/C=C/C(=O)O)cc1S(=O)(=O)N1CCC(Cc2ccccc2)CC1`, 6.76%.
As to `Cc1cc(Cl)ccc1NNC(=O)c1snnc1C`, the inhibition is 7.13%.
Turning to `COc1ccc(OCC(=O)N2CCN(C(=O)c3cccs3)CC2)cc1`, the inhibition is 0.82%.
For `O=C(O)C1CCN(C(=O)c2cc(F)cc3c2OCOC3)CC1` the value was 4.37%; for `COc1ccc(CCNC(=O)CCn2c(=O)c3ccccc3n(CC(=O)NCC3CCCO3)c2=O)cc1OC` (stereo not drawn), 40% (active); for `Cc1ccc(NC(=O)Nc2cc(-c3ccccc3)nn2C)cc1Cl`, -1.26%.
With `O=C(Cn1cnc2cc([N+](=O)[O-])ccc2c1=O)NC(=O)NCc1ccccc1`, the inhibition was 1.31%.
`O=C(O)C(F)(F)C(NCc1ccccc1)c1ccccc1` (stereo not drawn): the inhibition is 18.5%.
On to `Cc1[nH]n(C)c(=O)c1C(=O)c1c(-c2c(Cl)cccc2Cl)noc1C`, for which the inhibition was 2.28%.
To `Cc1ccc(Nc2nc(N)nc(CSc3nnc(C)s3)n2)cc1` belongs 4.96%.
Turning to `CC(NC(=S)Nc1ccc(OC(F)F)cc1)c1ccc(F)cc1` (stereo not drawn), the inhibition was 10.5%.
Regarding `Cc1ccc(C2=C/C(=C\c3cccnc3)C(=O)O2)cc1`, the inhibition was 10.9%.
Consider `Cc1ccc(S(=O)(=O)N2CCN(C(=O)COC(=O)c3c(C)noc3C)CC2)c(C)c1`, for which the inhibition is 7.88%.
Turning to `CCCc1ccc(C(=O)[C@@H]2[C@@H](C(C)=O)N3c4ccc(F)cc4C=C[C@@H]3[C@@]23C(=O)Nc2ccccc23)cc1`, the inhibition is 8.48%.
For `Cc1onc(-c2ccc(Cl)cc2)c1-c1ccnn1S(=O)(=O)c1ccc(Cl)cc1` the value was 3.87%; for `CC(C)(C)c1cc(C(=O)N/N=C/c2ccc([N+](=O)[O-])s2)n[nH]1`, 7.22%.
In the case of `CCOC(=O)C(=CNNc1ccsc1C(=O)OC)C(=O)OCC`, the inhibition was 8.52%.
For `Cc1cccc(NC(=O)c2cc(N3C(=O)CCC3=O)ccc2Cl)n1`, the inhibition was 50.5% (active).
As to `COc1ccc(CCNC(=O)Cn2c(=O)n(CC3CCCO3)c(=O)c3ccccc32)cc1OC` (stereo not drawn), the inhibition was -8.44%.
To `CN(C)c1ccnc2sc3c(=O)n(Cc4ccccc4)cnc3c12` belongs 2.78%.
`S=c1[nH]c2ccccc2c2ccccc12`: the inhibition was 2.88%.
To `Nc1nnn(CC(=O)N/N=C/c2ccc(O)cc2)n1` belongs 16.2%; to `COC(=O)[C@H](Cc1ccccc1)NC(=O)Nc1ccc(OC)cc1`, 4.58%.
Take `Cc1nc(Cl)c(C#N)c2c1CCCC2`: the inhibition was 2.37%.
`COCCCn1c(-c2cccs2)nc2nc3ccccc3nc21`: the inhibition is -19.8%.
For `Cc1cc(C)cc(OCC(=O)O/N=C(\N)Cc2ccc([N+](=O)[O-])cc2)c1` the value was 0.85%; for `CCN(CC(=O)Nc1ccc(S(=O)(=O)N2CCCC2)cc1)CC(=O)Nc1cccc(OC)c1`, 3.63%.
To `CCOC(=O)c1c(NC(=O)c2ccc(Br)o2)sc2c1CCCC2` belongs 44% (active); to `CC1Cc2ccccc2N1CC(=O)Nc1ccc(S(N)(=O)=O)cc1` (stereo not drawn), 7.97%; to `CCCCC1=CC2=CC(=O)C(C)(OC(=O)CC)C(=O)C2=CN1CCCOC(C)C` (stereo not drawn), 7.98%.
For `O=[N+]([O-])c1ccc2nc(-c3ccccn3)[nH]c2c1` the value was 5.76%; for `Nc1ccccc1C(=O)NC1CCCCNC1=O` (stereo not drawn), 3.81%.
As to `CCc1ccc(S(=O)(=O)NCC(O)COc2ccc(OC)cc2)cc1` (stereo not drawn), the inhibition was 6.59%.
For `Oc1[nH]c2ccc(Br)cc2c1N=Nc1nn[nH]n1` the value was 12.3%.
To `O=C(CN1C(=O)NC2(CCCCCC2)C1=O)NC1CC1` belongs 0.9%; to `O=C(Nc1cccc(S(=O)(=O)NC2=NCCC2)c1)C1CCCCC1`, 14.4%.
In the case of `COc1ccc(C(CC(=O)N2CCN(c3ccccc3)CC2)c2c(O)cc(OC)cc2OC)cc1` (stereo not drawn), the inhibition was 1.72%.
To `CCc1ccc2nc(Nc3ncc(C(C)=O)c(C)n3)nc(C)c2c1` belongs 6.31%; to `Cc1ccc(S(=O)(=O)NC(=O)N2CCCN(Cc3ccc(F)cc3)CC2)cc1`, 3.56%.
Take `CCc1nnc(NC(=O)CCC(=O)O)s1`: the inhibition is 13.2%.
For `NS(=O)(=O)c1ccc(CCNC(=O)NC2CCCCC2)cc1` the value was 15%; for `Cc1ccc(NNC(=O)c2cccs2)cc1Cl`, 8.48%; for `Cc1cc(=O)[nH]c(S)c1C#N`, -0.28%.
For the compound `COc1ccc(CNC(=O)C2CC(c3ccc(C(F)(F)F)cc3)=NO2)cc1` (stereo not drawn), the inhibition was 7.68%.
To `CCOC(=O)c1cc(C)nc(S(C)(=O)=O)c1C#N` belongs 2.84%.
To `Cc1ccc2c(c1)nnc1nnc(SCC(=O)O)n12` belongs 5.33%; to `CN(c1ccccn1)c1ncnc2[nH]ncc12`, 3.53%; to `Cc1cc(-n2cnc(-c3cn(C)nc3C)n2)no1`, 11.1%.
For `COc1ccc(CN(Cc2ccc(OC)cc2)C(=O)c2cccs2)cc1` the value was 45.5% (active); for `O=[N+]([O-])c1cc(Cl)cc(/C=N/NC(=S)Nc2cc(S(=O)(=O)N3CCOCC3)ccc2Cl)c1O`, 6.23%.
For `CC1(C)CC(=O)C=C(Nc2ccccc2)C1`, the inhibition is 6.92%.
Consider `CN=C1C=C/C(=N/N=c2\ccn(O)cc2C)C=C1C`, for which the inhibition is 12.1%.
For `O=c1c2ccccc2cnn1Cc1n[nH]c(=S)n1-c1ccccc1F` the value was 4.28%; for `O=C(NC1CCN(Cc2ccccc2)CC1)c1ccc(Oc2cc(Cl)cc(Cl)c2)o1`, 6.33%; for `CCOc1cc(CN2CCN(C(=O)CC(C)C)CC2)ccc1OC`, -3.42%.
Turning to `CCOC(=O)NNc1cc(C(F)(F)F)ccn1`, the inhibition is 9.46%.
For `CCNc1nc(Oc2ccc(C(=O)OC)cc2)nc(N2CCOCC2)n1` the value was 9.71%.
To `C/C(=N/Nc1nc(-c2ccccc2)c(CC(=O)O)s1)c1ccccc1` belongs 10.1%; to `CC(C)(C)CN1C(=O)C(=O)NC[C@H]1Cc1cccc2ccccc12`, 4.1%; to `COc1ccccc1C1CCN(C(=S)Nc2ccc(Br)cc2)CC1`, 3.05%.
For `COC(=O)c1ccc(Oc2nc(NC(C)C)nc(SC)n2)cc1`, the inhibition was 44% (active).

The values above are taken from PubChem BioAssay AID800 (PCMD, 2007).
